Results from PubChem BioAssay (NCI).
The panel holds about 79,000 compounds, 15% with a hit somewhere; the sample as a whole holds those more often. The source made the active and inactive calls. No stated cut-off is given here; in the data, active means growth inhibition above about 70%; inactive means the rest.

Columns and labels:
[1] = NCI Yeast Anticancer Drug Screen. Data for the mlh1 strain (AID 171);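 further: 0% = growth of vehicle-treated control cultures of the same strain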; conditions: S. cerevisiae mlh1 strain growth inhibition, hits give high values
Method in brief: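 Measured: yeast growth. Reference: vehicle-treated controls. Organism: strain with a defined alteration affecting DNA damage repair or cell cycle control, treated with compound.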

[2] = NCI Yeast Anticancer Drug Screen. Data for the mlh1 rad18 strain (AID 175); conditions: S. cerevisiae mlh1 rad18 strain growth inhibition, hits give high values
Method in brief: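 Genetically defined yeast (DNA repair-deficient) exposed to compounds; growth inhibition determined relative to vehicle.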

[3] = NCI Yeast Anticancer Drug Screen. Data for the rad18 strain (AID 177); conditions: S. cerevisiae rad18 mutant growth inhibition, hits give high values
Method in brief: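 Vehicle-treated cultures served as the baseline for scoring compound-induced growth inhibition in DNA-repair-mutant yeast.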

[4] = NCI Yeast Anticancer Drug Screen. Data for the rad52 strain (AID 147);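 further: 0% = growth of vehicle-treated control cultures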; conditions: S. cerevisiae rad52 mutant growth inhibition, hits give high values
Method in brief: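 The repair-mutant yeast strain was incubated with compounds, then growth was read and inhibition derived relative to vehicle.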

[5] = NCI Yeast Anticancer Drug Screen. Data for the wt1 strain (AID 149);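 further: 0% = growth of vehicle-treated wt1 cultures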; conditions: S. cerevisiae wt1 strain (SPY 50644) growth inhibition, hits give high values
Method in brief: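 Using yeast strain wt1, compound-induced growth inhibition was determined against vehicle-treated cultures.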

[6] = NCI Yeast Anticancer Drug Screen. Data for the mgt1 strain (AID 153); conditions: S. cerevisiae mgt1 mutant growth inhibition, hits give high values
Method in brief: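 Vehicle-normalized growth inhibition is determined in mgt1 yeast, a strain selected for a defined alteration in DNA repair or cell cycle control.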

[7] = NCI Yeast Anticancer Drug Screen. Data for the rad50 strain (AID 155);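 further: 0% = growth of vehicle-only cultures of the same strain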; conditions: S. cerevisiae rad50 strain growth inhibition, hits give high values
Method in brief: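 Relative growth inhibition (compound vs vehicle) was measured in yeast with a defined repair-gene alteration.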

[8] = NCI Yeast Anticancer Drug Screen. Data for the mec2-1 strain (AID 157); conditions: S. cerevisiae mec2-1 strain, hits give high values
Method in brief: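 Mutant yeast (mec2-1) grown with compound; growth inhibition relative to vehicle control reported.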

[9] = NCI Yeast Anticancer Drug Screen. Data for the rad14 strain (AID 159);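 further: 0% = growth of vehicle-treated control cultures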; conditions: S. cerevisiae rad14 strain growth inhibition, hits give high values
Method in brief: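 Screen for anticancer potential: a yeast strain altered in DNA damage repair is grown with compound, and reduced growth is quantified against vehicle controls.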

[10] = NCI Yeast Anticancer Drug Screen. Data for the sgs1 mgt1 strain (AID 161);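 further: 0% = growth of cultures given vehicle only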; conditions: S. cerevisiae sgs1 mgt1 strain, hits give high values
Method in brief: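 Percent growth inhibition was derived by comparing compound-exposed mutant yeast with vehicle-exposed cultures. The strain carries alterations in DNA damage repair.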

[11] = NCI Yeast Anticancer Drug Screen. Data for the CLN2oe strain (AID 163);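 further: 0% = growth of vehicle-only control cultures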; conditions: S. cerevisiae CLN2oe strain, hits give high values
Method in brief: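 Compounds are applied to yeast harbouring a defined cell-cycle control change; reduced growth compared with vehicle-treated controls gives the value.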

[12] = NCI Yeast Anticancer Drug Screen. Data for the cln2 rad14 strain (AID 165);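 further: 0% = growth equal to vehicle treated cultures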; conditions: S. cerevisiae cln2 rad14 strain, hits give high values
Method in brief: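 Readout is yeast growth inhibition versus vehicle-treated controls, using a strain with cln2 and rad14 alterations exposed to compound.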

[13] = NCI Yeast Anticancer Drug Screen. Data for the bub3 strain (AID 167); conditions: S. cerevisiae bub3 mutant strain, hits give high values
Method in brief: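 Screening used yeast with an engineered genetic alteration affecting cell cycle control. Compound-exposed cultures were compared with vehicle cultures, and reduced growth was taken as inhibition.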

[14] = NCI Yeast Anticancer Drug Screen. Data for the wt2 strain (AID 169);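 further: 0% = growth of vehicle-treated yeast cultures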; conditions: S. cerevisiae wt2 strain growth inhibition, hits give high values
Method in brief: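 Against vehicle-treated controls, the growth of yeast exposed to each compound was compared, and the inhibition was recorded.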

[15] = NCI Yeast Anticancer Drug Screen. Data for the rad50EPP+ strain (AID 151);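 further: 0% = growth of vehicle-treated control cultures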; conditions: S. cerevisiae rad50 mutant strain, hits give high values
Method in brief: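 Vehicle-normalised growth inhibition; rad50EPP+ yeast strain, altered in DNA damage repair, compound-treated.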

[16] = NCI Yeast Anticancer Drug Screen. Data for the sgs1 strain (AID 173);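 further: 0% = growth of vehicle-only control cultures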; conditions: S. cerevisiae sgs1 mutant, hits give high values
Method in brief: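 Each compound was added to cultures of the altered yeast strain. Growth was recorded, and inhibition was derived by comparison with vehicle controls.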

[17] = at 5.0 µM (retest, dose inferred, filed as 0.5)
[18] = at 50.0 µM (retest, dose inferred, filed as 5.0)

Measured: growth inhibition

CC(=O)OCC(C)Cc1cc2c(cc1Br)OCO2 (centres undefined)
inactive: [1]; at 1.2 µM -21% | [1]; at 3.7 µM -8% | [1]; at 11.0 µM -10% | [1]; at 33.0 µM -11% | [1]; at 100.0 µM 62% | [2]; [17] 1% | [3]; at 1.2 µM -9% | [3]; at 3.7 µM -8% | [3]; at 11.0 µM -10% | [3]; at 33.0 µM -10% | [3]; at 100.0 µM 13%
active: [2]; [18] 70% | [2]; at 50.0 µM 78.8%

C[Si](C)(C)/C=C/CCNC(C#N)c1ccccc1 (centres undefined)
inactive: [4]; at 1.2 µM -10% | [4]; at 3.7 µM -9% | [4]; at 11.0 µM 48% | [4]; at 33.0 µM 32% | [5]; at 1.2 µM 3% | [5]; at 3.7 µM -2% | [5]; at 11.0 µM 41% | [5]; at 33.0 µM 35% | [6]; at 1.2 µM -14% | [6]; at 3.7 µM -25% | [6]; at 11.0 µM 38% | [6]; at 33.0 µM 22% | [7]; at 1.2 µM -14% | [7]; at 3.7 µM -28% | [7]; at 11.0 µM 47% | [7]; at 33.0 µM 10% | [8]; at 1.2 µM -21% | [8]; at 3.7 µM -23% | [8]; at 11.0 µM 43% | [8]; at 33.0 µM 23% | [9]; at 1.2 µM -6% | [9]; at 3.7 µM 3% | [9]; at 11.0 µM 37% | [9]; at 33.0 µM 52% | [10]; [17] -12% | [11]; at 1.2 µM 3% | [11]; at 3.7 µM 10% | [11]; at 11.0 µM 52% | [11]; at 33.0 µM 42% | [12]; [17] 32% | [13]; at 1.2 µM -8% | [13]; at 3.7 µM 7% | [13]; [17] 12% | [13]; at 11.0 µM 38% | [13]; at 33.0 µM 43% | [14]; at 1.2 µM -9% | [14]; at 3.7 µM -19% | [14]; at 11.0 µM 39% | [14]; at 33.0 µM 36% | [1]; at 1.2 µM -16% | [1]; at 3.7 µM -5% | [1]; at 11.0 µM 49% | [1]; at 33.0 µM 33% | [3]; at 1.2 µM -33% | [3]; at 3.7 µM -42% | [3]; at 11.0 µM 27% | [3]; at 33.0 µM 23%
active: [4]; at 100.0 µM 93% | [5]; at 100.0 µM 95% | [6]; at 100.0 µM 94% | [7]; [17] 98% | [7]; [18] 99% | [7]; at 50.0 µM 89.7% | [7]; at 100.0 µM 92% | [8]; [17] 98% | [8]; [18] 99% | [8]; at 50.0 µM 91.8% | [8]; at 100.0 µM 95% | [9]; at 100.0 µM 94% | [10]; [18] 97% | [10]; at 50.0 µM 92.7% | [11]; at 100.0 µM 93% | [12]; [18] 97% | [12]; at 50.0 µM 90.2% | [13]; [18] 95% | [13]; at 50.0 µM 90.1% | [13]; at 100.0 µM 93% | [14]; at 100.0 µM 95% | [1]; at 100.0 µM 95% | [2]; [17] 99% | [2]; [18] 99% | [2]; at 50.0 µM 90.3% | [3]; at 100.0 µM 92%

COc1cc(O)c(O)c(C(C)(C)C)c1
inactive: [4]; at 1.2 µM -1% | [4]; at 3.7 µM 3% | [4]; at 11.0 µM 5% | [4]; at 33.0 µM 10% | [4]; at 100.0 µM 19% | [15]; at 1.2 µM 12% | [15]; at 3.7 µM 16% | [15]; at 11.0 µM 41% | [15]; at 33.0 µM 53% | [15]; at 100.0 µM 50% | [6]; at 1.2 µM -2% | [6]; at 3.7 µM -2% | [6]; at 11.0 µM 4% | [6]; at 33.0 µM 24% | [6]; at 100.0 µM 12% | [7]; at 1.2 µM 0% | [7]; at 3.7 µM -2% | [7]; [17] 10% | [7]; at 11.0 µM 3% | [7]; at 33.0 µM 6% | [7]; [18] 38% | [7]; at 50.0 µM 63.7% | [7]; at 100.0 µM 12% | [8]; at 1.2 µM -3% | [8]; at 3.7 µM -1% | [8]; [17] 4% | [8]; at 11.0 µM 0% | [8]; at 33.0 µM 5% | [8]; [18] 16% | [8]; at 50.0 µM 59.5% | [8]; at 100.0 µM 18% | [9]; at 1.2 µM -1% | [9]; at 3.7 µM -3% | [9]; at 11.0 µM 5% | [9]; at 33.0 µM 10% | [9]; at 100.0 µM 19% | [10]; [17] 2% | [10]; [18] 50% | [10]; at 50.0 µM 63.8% | [11]; at 1.2 µM -1% | [11]; at 3.7 µM -3% | [11]; at 11.0 µM 3% | [11]; at 33.0 µM -3% | [11]; at 100.0 µM -6% | [12]; [17] -14% | [12]; [18] 18% | [12]; at 50.0 µM 4.65% | [13]; at 1.2 µM -6% | [13]; at 3.7 µM -5% | [13]; [17] 0% | [13]; at 11.0 µM 2% | [13]; at 33.0 µM 7% | [13]; at 50.0 µM 61.1% | [13]; at 100.0 µM 17% | [14]; at 1.2 µM -1% | [14]; at 3.7 µM 0% | [14]; at 11.0 µM 8% | [14]; at 33.0 µM 12% | [14]; at 100.0 µM 17% | [1]; at 1.2 µM 3% | [1]; at 3.7 µM 3% | [1]; at 11.0 µM 9% | [1]; at 33.0 µM 15% | [1]; at 100.0 µM 26% | [16]; at 1.2 µM 1% | [16]; at 3.7 µM 7% | [16]; at 11.0 µM 16% | [16]; at 33.0 µM 8% | [16]; at 100.0 µM 43% | [2]; [17] 20% | [2]; at 50.0 µM 22.9% | [3]; at 1.2 µM 0% | [3]; at 3.7 µM 1% | [3]; at 11.0 µM -17% | [3]; at 33.0 µM 8% | [3]; at 100.0 µM 16%
active: [13]; [18] 82% | [2]; [18] 82%
